Results taken from PubChem BioAssay AID1508622 (National Center for Advancing Translational Sciences (NCATS), 2021).
Active and inactive are the calls of the source. Calls come from the whole dose curve; as a rule, active = well fitted activation curve with a large enough effect; inconclusive = small, poorly fitted or top-dose-only effect; inactive = no such curve, though single readings can be large or run the other way.

Assay: Confirmatory qHTS for Identification of Small Molecule Activators of Huntingtin-Antisense Promoter Activity
Conditions: HEK293 HTT-AS promoter firefly luciferase reporter, 24 h; series mostly up to 57.5 µM
Procedure, shortened: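 Activity normalized between vehicle control (0%) and zero RLU (-100%) from firefly luminescence (Dual-Glo). Compounds, up to 57.5 uM final, incubated 24 h at 37C on HEK293 reporter cells plated 24 h earlier.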

Potency, inactive:
N#CC[C@H](C1CCCC1)n1cc(-c2ncnc3[nH]ccc23)cn1, CCCC(=O)c1ccc(OC(=O)c2c(-c3ccccc3Cl)noc2C)cc1, Cc1ccc(-c2cn3nc(N4CCCC(C(=O)Nc5ccc(F)cc5)C4)sc3n2)cc1 (stereo unspecified), COCCNc1nc2c(c(=O)n(C)c(=O)n2C)n1Cc1c(F)cccc1Cl, Cc1cccc2sc(N3CCN(C(=O)CS(=O)(=O)c4ccc(F)cc4)CC3)nc12, COc1ccc(-c2cc(C)no2)cc1S(=O)(=O)N1CCN(c2ccccc2F)CC1, CCc1ccc(C2CC(=O)Nc3c2c(C)nn3-c2nc(C)cc(C)n2)cc1 (stereo unspecified), CCc1c(C)sc2c1CCN(Cc1ccc(F)cc1)C2c1ccccc1 (stereo unspecified), O=C(Nc1cc(Cl)cc(Cl)c1)c1ccc(F)c(S(=O)(=O)N2CCCC2)c1, COc1ccc(C)cc1NC(=O)CN1CCCN(S(=O)(=O)c2ccc(Br)cc2)CC1, O=C(Nc1ccccc1)C1CCN(S(=O)(=O)c2ccc3[nH]c4c(c3c2)CCCCC4)CC1, CCOc1cc(CNCCSc2nnnn2-c2ccccc2)cc(Cl)c1OC, O=C(Cn1c(=O)oc2cc(S(=O)(=O)N3CCCCC3)ccc21)NCc1ccc(F)cc1, Cc1cc(C)c(Cn2c3ccccc3c3cnn(CC(=O)N4CCCCC4)c(=O)c32)c(C)c1, CCC(C(=O)NCc1ccc(OC)c(OC)c1)n1nc(C)c2c(C)n(-c3ccc(C)cc3)nc2c1=O (stereo unspecified), CC(C)c1ccc(NC(=O)C2CCN(c3nc(-c4ccc(C(C)C)cc4)no3)CC2)cc1
